# Screens (PubChem BioAssay)
# The list is not random: actives were taken first. Their share in the collection is about 3.7%.
# FMDV inh – antivirals against foot and mouth disease virus; FMDV antiviral cell-based qHTS; Potency, µM (titrated, usually from 57.9 µM), inactives show at the top dose activity change, negative = inhibition, hits mostly inhibitors; hit rate 1.2% among 410,000; calls by dose curve; tested in HEK293T cells; further: read-out not given here; nearly all actives have a fitted effect of over 45% in size
# RE007 growth inh – less growth of the S. pombe RE007 Vpr strain; S. pombe RE007 Vpr strain, BacTiter-Glo ATP luminescence, 24 h; Potency, µM (titrated, usually from 92.2 µM), inactives show top-dose activity change, negative = less growth, actives largely listed as inhibitors; hit rate 0.21% among 360,000; active means well fitted falling curve with a large enough effect; inconclusive means small, poorly fitted or top-dose-only effect; inactive means no such curve, though single readings can be large or run the other way; further: nearly all actives have a fitted effect of over 50% in size
#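 Fission yeast RE007 carrying one integrated HIV-1 vpr copy, seeded at OD 0.01 in PMG+AL medium with 23 nL pinned compound. Grown 24 h at 30 degrees; viability read by BacTiter-Glo luminescence after 5 min.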
# Sm TGR block – blocks Schistosoma mansoni thioredoxin glutathione reductase | Q962Y6 | purified TGR, DTNB reduction, TNB absorbance 405 nm | Potency, µM (top dose mostly 114 µM), inactives show top-dose activity change, negative = inhibition, actives largely listed as inhibitors | hit rate 3% among 360,000 | AID 485364; further: nearly all actives have a fitted effect of over 60% in size
#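 Kinetic colorimetric format: TGR-catalysed, NADPH-driven DTNB reduction monitored via TNB absorbance. Enzyme dispensed at 20 nM; compound exposure 15 min at room temperature before reaction start.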
# Tb PYK inh – inhibitors of Trypanosoma brucei pyruvate kinase; AID 624173; hit rate 0.12% among 410,000; TbPYK enzyme, Kinase-Glo Plus ATP luminescence, 45 min; Potency, µM (top dose mostly 76.8 µM), without a hit: at the top dose activity, negative = inhibition, most hits filed as inhibitors; Q57TT1; further: nearly all actives have a fitted effect of over 50% in size
#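 TbPYK + substrate in 50 mM TEA pH 7.2, 100 mM KCl, 10 mM MgCl2, 0.05% BSA, 0.01% Tween-20; cpd pinned; ADP 130 uM final; 45 min RT; Kinase-Glo Plus 10 min; luminescence endpoint.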
# * = called active by the depositor; ? = inconclusive; / = not tested or not shown; [ ] = remark or other dose. Unless noted, the call rests on the fitted dose curve; in most records, active means well fitted curve in the direction sought with a large enough effect; inconclusive means small, poorly fitted or top-dose-only effect, or another doubt; inactive means no such curve, though single readings can be large; an effect the other way counts as inactive or inconclusive. On the % scale 0 is the no-effect control and ±100 the full control effect; potency means the concentration at half of the fitted maximal effect.
SMILES,FMDV inh,RE007 growth inh,Sm TGR block,Tb PYK inh
Cc1ccc(S(=O)(=O)N(C(=O)c2ccncc2)c2ccc(OC(=O)c3ccncc3)cc2)cc1,-20%,20%,-18%,-4%
CN(Cc1ccccc1)c1nc(N)c([N+](=O)[O-])c(NCc2ccccc2)n1,35µM*,3%,-3%,-1%
CCOC(=O)c1cnc2c(OC)cccc2c1N1CCN(c2ccccn2)CC1,32µM*,0%,15%,-3%
COc1ccc(C(C)=O)cc1COc1cccnc1[N+](=O)[O-],-17%,2%,?,5%
COc1cc2c(cc1OC)CN(Cc1cc(OC)c(O)c(OC)c1)CC2,2%,-8%,8.9µM*,1%
CO/N=C1\C[C@]2(C[C@@H]3C[C@H](C/C=C(/C)C[C@@H](C)/C=C\C=C4\CO[C@@H]5[C@@H](O)C(C)=C[C@@H](C(=O)O3)[C@]45O)O2)O[C@@H](/C(C)=C/C(C)C)[C@H]1C,/,/,/,-13%
CN[C@H]1CCc2cc(OC)c(OC)c(OC)c2-c2ccc(N[C@@H]3CCCCNC3=O)c(=O)cc21,-3%,/,/,/
CC(C)CC(NC(=O)OCc1ccccc1)C(=O)NC(Cc1ccccc1)C(=O)CCl (centres undefined),25µM*,-5%,/,-1%
CN1C(=O)C(Cl)(Cl)C(=O)c2ccccc21,28µM*,-8%,0%,14µM*
CCn1nc(C)cc1C(=O)Sc1ccc(Cl)cc1Cl,?,?,3.5µM*,-12%
S=C(NCc1ccco1)Nc1cc(-c2ccccc2)[nH]n1,-3%,0%,16µM*,-19%
O=C(Nc1ccc(F)cc1)c1ccc(-n2cnc3cccnc32)cc1,?,/,-1%,2%
C#CC(=O)N(c1ccc(OC)c(OC)c1)C(C(=O)NC1CCCC1)c1cccs1 (centres undefined),?,26%,5.6µM*,0%
Cc1cn2c(=O)cc(COC(=O)c3ccc(NC(=O)c4ccccc4C)cc3)nc2s1,-5%,/,0%,0%
CCOc1ccc(CCNC(=O)c2ccc(CSCc3ccccc3C)o2)cc1OCC,0%,/,5%,-4%
CC1(C)CC2CC(C)(CN2Cc2c(O)ccc3ccccc23)C1 (centres undefined),-19%,-16%,6.3µM*,6%
O=C(O)c1ccc(N/N=C/c2ccc(C(F)(F)F)cc2)cc1,?,35µM*,-3%,-11%
O=C(NCCO)c1ccc2nc(-c3ccco3)c(-c3ccco3)nc2c1,-10%,-19%,1.8µM*,-37%
Cc1ccc2nc(-c3cc(NC(=O)COc4ccc(C)c(C)c4)ccc3Cl)oc2c1,40%,/,-4%,1%
CCn1c(C)cc(C(=O)COC(=O)c2ccccc2[N+](=O)[O-])c1C,5.6µM*,?,/,?
CCCCOC(=O)c1ccc(Nc2ncnc3c2cnn3-c2cccc(C)c2)cc1,-9%,/,11%,-1%
COCCN1CCN(C(=O)c2cnn(-c3nccc(-c4cc5ccccc5o4)n3)c2C2CC2)CC1,-1%,/,/,/
Cc1cc(O)c(C(c2ccc(F)cc2)N2CCCCC2)c(=O)n1Cc1ccco1 (centres undefined),-13%,/,20µM*,1%
C=CCn1c2ccccc2c(=O)c2cc(C#CC[C@@H](C)O)ccc21,49%,-23%,50µM*,-1%
CC[C@@H](O)C(C[C@@H](C)N(C)C)(c1ccccc1)c1ccccc1,/,/,/,-8%[157 µM]
SMILES,FMDV inh,RE007 growth inh,Sm TGR block,Tb PYK inh
COC(=O)c1cc(CNC(=O)c2cccc(F)c2)cc(NC(=O)c2ccccc2OC)c1,-10%,/,/,/
CCc1ccc(NC(=O)Cn2cnc3sc(C)c(S(=O)(=O)N4CCC(C)CC4)c3c2=O)cc1,-3%,/,46%,1%
CCOc1ccc(-n2nc(CO)c(C(=O)NCC(c3ccccc3)c3ccccc3)n2)cc1,-27%,/,5%,-2%
COc1cc(OC)c(NC(=O)c2nn(C)c3c2COc2ccccc2-3)cc1Cl,-3%,/,0.71µM*,0%
CCS(=O)(=O)c1ncc(Cl)c(C(=O)Nc2ccc(C)cc2)n1,14µM*,-1%,6.3µM*,0%
C=CCn1c(C)cc(C(=O)COC(=O)c2ccc(N)c([N+](=O)[O-])c2)c1C,-28%,-1%,-5%,-4%
N#C/C(=C/c1ccc(C(=O)O)cc1)C(=O)Nc1ccccc1,0%,-11%,-4%,-16%
Cc1ccc(Nc2nc(N)nc(CCl)n2)cc1,7%,10%,11µM*,-1%
COc1ccccc1-c1c(C)nn2c(N)c(-c3ccccc3)cnc12,-11%,3%,9%,5%
C#Cc1cccc(Nc2nc(NCc3ccccc3OC)nc3ccsc23)c1,32µM*,-16%,/,-9%
CC1Cc2cc(-c3csc(NC(=O)Cc4cccs4)n3)ccc2N1S(C)(=O)=O (centres undefined),5.6µM*,-14%,5%,4%
Cc1ccc(C(=O)Nc2cccc(-c3nc(CNC(=O)c4ccc(F)cc4Cl)c(C)o3)c2)s1,26%,/,/,/
Cc1cc(C)cc(NC(=O)c2ccc3oc(=O)c(S(=O)(=O)c4ccc(F)cc4)cc3c2)c1,20µM*,/,2%,-1%
COc1ccccc1C(CC(N)=O)c1ccco1 (centres undefined),0%,21%,-6%,1%
CC(C)N=c1scc(-c2cccs2)n1/N=C/c1ccc(O)c(O)c1O,-21%,?,20µM*,-23%
CCN1CCN(C2=C(NS(=O)(=O)c3ccc(Br)cc3)C(=O)c3ccccc3C2=O)CC1,-1%,-21%,45µM*,-10%
CCSc1ncc(Cl)c(C(=O)Nc2ccc(S(=O)(=O)N3CCCCC3CC)cc2)n1 (centres undefined),1%,/,5%,-3%
COc1ccc(-n2c(CNC(=O)c3c(-c4ccccc4)noc3C)nnc2SC)cc1,-14%,/,/,/
CC(C)=CCC/C(C)=C/CC/C(C)=C/CCC(=O)OC/C=C(\C)CCC=C(C)C,/,/,/,3%
CCOCCCNC1=C(Cl)C(=O)c2ccccc2C1=O,24%,?,1.8µM*,?
COc1cc(Cl)c(NS(=O)(=O)c2ccc3[nH]c(=O)ccc3c2)c(OC)c1,-6%,/,0%,-10%
Cc1cccc(-c2[nH]ncc2-c2ccc3ncccc3n2)n1,/,/,/,2%[157 µM]
CN(CCO)C(=O)c1cn(C2CCN(Cc3cccc(C(F)(F)F)c3)CC2)nn1,-10%,/,/,/
Oc1c(Br)cc(Br)c2cccnc12,0%,?,/,-5%
CN1CCCN(Cc2nc(-c3cccc(C(F)(F)F)c3)no2)CC1,-6%,-5%,25µM*,8%
COc1ccccc1CNc1nc(NCc2ccccc2F)c2sccc2n1,28µM*,-1%,/,2%
